Experimental data: PubChem BioAssay (NCI)
The panel holds about 79,000 compounds, 15% with a hit somewhere; the sample as a whole holds those more often. Activity calls are given as the source filed them. No stated cut-off is given here; in the data, active means growth inhibition above about 70%; inactive means the rest.

Tests used:
[1] = NCI Yeast Anticancer Drug Screen. Data for the rad52 strain (AID 147);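 further: 0% = growth of vehicle-treated control cultures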; settings: S. cerevisiae rad52 mutant growth inhibition, stronger effect = higher value
In short: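 Measured: yeast growth inhibition. System: strain with a defined DNA damage repair alteration. Reference: vehicle-treated control cultures.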

[2] = NCI Yeast Anticancer Drug Screen. Data for the wt1 strain (AID 149);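 further: 0% = growth of vehicle-treated wt1 cultures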; settings: S. cerevisiae wt1 strain (SPY 50644) growth inhibition, stronger effect = higher value
In short: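 wt1 strain grown with compound or vehicle; inhibition taken from the growth difference.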

[3] = NCI Yeast Anticancer Drug Screen. Data for the rad50EPP+ strain (AID 151);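 further: 0% = growth of vehicle-treated control cultures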; settings: S. cerevisiae rad50 mutant strain, stronger effect = higher value
In short: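 One strain with a rad50 alteration (rad50EPP+) was compound-treated, its growth then compared to that of vehicle controls.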

[4] = NCI Yeast Anticancer Drug Screen. Data for the mgt1 strain (AID 153); settings: S. cerevisiae mgt1 mutant growth inhibition, stronger effect = higher value
In short: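 After exposure of the mgt1 yeast mutant to compound, growth was measured and reported as inhibition compared with vehicle controls.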

[5] = NCI Yeast Anticancer Drug Screen. Data for the rad50 strain (AID 155);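 further: 0% = growth of vehicle-only cultures of the same strain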; settings: S. cerevisiae rad50 strain growth inhibition, stronger effect = higher value
In short: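 DNA repair mutant yeast, compound exposure, growth read-out; inhibition is taken relative to vehicle.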

[6] = NCI Yeast Anticancer Drug Screen. Data for the mec2-1 strain (AID 157); settings: S. cerevisiae mec2-1 strain, stronger effect = higher value
In short: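 Test agents were screened against the mec2-1 yeast strain, with defined DNA repair or cell cycle alteration. Growth was scored as inhibition against vehicle-only controls.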

[7] = NCI Yeast Anticancer Drug Screen. Data for the rad14 strain (AID 159);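 further: 0% = growth of vehicle-treated control cultures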; settings: S. cerevisiae rad14 strain growth inhibition, stronger effect = higher value
In short: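 DNA repair-defective yeast, compound-exposed; % growth inhibition derived by comparison with vehicle-treated controls.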

[8] = NCI Yeast Anticancer Drug Screen. Data for the sgs1 mgt1 strain (AID 161);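 further: 0% = growth of cultures given vehicle only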; settings: S. cerevisiae sgs1 mgt1 strain, stronger effect = higher value
In short: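 Mutant yeast exposed to compound; growth scored against vehicle-only wells.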

[9] = NCI Yeast Anticancer Drug Screen. Data for the cln2 rad14 strain (AID 165);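 further: 0% = growth equal to vehicle treated cultures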; settings: S. cerevisiae cln2 rad14 strain, stronger effect = higher value
In short: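 Growth of compound-exposed yeast (cln2 rad14 genotype) measured and expressed as inhibition relative to vehicle.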

[10] = NCI Yeast Anticancer Drug Screen. Data for the bub3 strain (AID 167); settings: S. cerevisiae bub3 mutant strain, stronger effect = higher value
In short: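 In this screen, a yeast mutant lacking normal mitotic checkpoint function is challenged with compound. Relative growth versus vehicle gives the inhibition value.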

[11] = NCI Yeast Anticancer Drug Screen. Data for the wt2 strain (AID 169);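 further: 0% = growth of vehicle-treated yeast cultures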; settings: S. cerevisiae wt2 strain growth inhibition, stronger effect = higher value
In short: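 Genetically defined yeast strains from a DNA-repair/cell-cycle panel were used. Compound-exposed yeast growth was measured, and the inhibition was calculated relative to vehicle treatment.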

[12] = NCI Yeast Anticancer Drug Screen. Data for the mlh1 strain (AID 171);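 further: 0% = growth of vehicle-treated control cultures of the same strain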; settings: S. cerevisiae mlh1 strain growth inhibition, stronger effect = higher value
In short: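 Here the genetically defined yeast mutant is grown with each compound, and the extent to which its growth falls below that of vehicle-exposed cells is reported.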

[13] = NCI Yeast Anticancer Drug Screen. Data for the sgs1 strain (AID 173);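 further: 0% = growth of vehicle-only control cultures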; settings: S. cerevisiae sgs1 mutant, stronger effect = higher value
In short: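 Relative growth inhibition, referenced to vehicle, was determined in a yeast strain with a defined alteration affecting DNA damage repair or cell cycle control after compound exposure.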

[14] = NCI Yeast Anticancer Drug Screen. Data for the mlh1 rad18 strain (AID 175); settings: S. cerevisiae mlh1 rad18 strain growth inhibition, stronger effect = higher value
In short: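 In this whole-cell yeast screen, a strain with altered DNA damage repair is challenged with compound, and its growth is measured against matched vehicle-treated controls.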

[15] = NCI Yeast Anticancer Drug Screen. Data for the rad18 strain (AID 177); settings: S. cerevisiae rad18 mutant growth inhibition, stronger effect = higher value
In short: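 Screen uses a yeast strain with a defined lesion in DNA damage repair; compound effect is read as loss of growth compared to untreated vehicle cultures.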

[16] = at 5.0 µM (retest, dose inferred, filed as 0.5)
[17] = at 50.0 µM (retest, dose inferred, filed as 5.0)

Measured: growth inhibition

C/C(=N/NC(=S)N1CCCCCC1)c1cccc(/C(C)=N\NC(=S)N2CCCCCC2)n1
active: [1]; at 33.0 µM 73% | [1]; at 100.0 µM 71% | [2]; at 33.0 µM 82% | [2]; at 100.0 µM 81% | [4]; at 33.0 µM 80% | [5]; at 33.0 µM 79% | [5]; [17] 93% | [5]; at 50.0 µM 90.8% | [5]; at 100.0 µM 73% | [6]; at 33.0 µM 81% | [6]; [17] 92% | [6]; at 50.0 µM 91% | [6]; at 100.0 µM 83% | [7]; at 33.0 µM 71% | [7]; at 100.0 µM 76% | [8]; [17] 93% | [8]; at 50.0 µM 92.8% | [9]; [17] 91% | [9]; at 50.0 µM 93.2% | [10]; [17] 92% | [10]; at 50.0 µM 92% | [12]; at 33.0 µM 76% | [12]; at 100.0 µM 71% | [13]; at 100.0 µM 73% | [14]; [17] 91% | [14]; at 50.0 µM 90.3% | [15]; at 100.0 µM 70%
inactive: [1]; at 1.2 µM 19% | [1]; at 3.7 µM 25% | [1]; at 11.0 µM 54% | [2]; at 1.2 µM 17% | [2]; at 3.7 µM 34% | [2]; at 11.0 µM 60% | [3]; at 1.2 µM 0% | [3]; at 3.7 µM -1% | [3]; at 11.0 µM -27% | [3]; at 33.0 µM -48% | [3]; at 100.0 µM -39% | [4]; at 1.2 µM 23% | [4]; at 3.7 µM 35% | [4]; at 11.0 µM 52% | [4]; at 100.0 µM 69% | [5]; at 1.2 µM 38% | [5]; at 3.7 µM 42% | [5]; [16] 42% | [5]; at 11.0 µM 62% | [6]; at 1.2 µM 22% | [6]; at 3.7 µM 31% | [6]; [16] 31% | [6]; at 11.0 µM 51% | [7]; at 1.2 µM 6% | [7]; at 3.7 µM 14% | [7]; at 11.0 µM 40% | [8]; [16] 43% | [9]; [16] 9% | [10]; at 1.2 µM -4% | [10]; at 3.7 µM -3% | [10]; [16] 58% | [10]; at 11.0 µM -4% | [10]; at 33.0 µM 7% | [10]; at 100.0 µM 15% | [11]; at 1.2 µM -1% | [11]; at 3.7 µM -6% | [11]; at 11.0 µM -1% | [11]; at 33.0 µM 8% | [11]; at 100.0 µM 32% | [12]; at 1.2 µM -2% | [12]; at 3.7 µM -9% | [12]; at 11.0 µM 51% | [13]; at 1.2 µM 21% | [13]; at 3.7 µM 15% | [13]; at 11.0 µM 41% | [13]; at 33.0 µM 66% | [14]; [16] 59% | [15]; at 1.2 µM 10% | [15]; at 3.7 µM 26% | [15]; at 11.0 µM 46% | [15]; at 33.0 µM 67%
